Source: PubChem BioAssay (NCI)
Compounds without any hit were thinned out: in the full panel of roughly 79,000, 15% have a hit. Values without a mark were called inactive. The source made the active and inactive calls. Cut-off read from the data, not from the text of the source: active = growth inhibition above about 70%; inactive = the rest.

Key:
[1] = NCI Yeast Anticancer Drug Screen. Data for the rad50 strain (AID 155);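 note: 0% = growth of vehicle-only cultures of the same strain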; details: S. cerevisiae rad50 strain growth inhibition, stronger effect = higher value
Outline: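 DNA repair mutant yeast, compound exposure, growth read-out; inhibition is taken relative to vehicle.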

[2] = NCI Yeast Anticancer Drug Screen. Data for the mec2-1 strain (AID 157); details: S. cerevisiae mec2-1 strain, stronger effect = higher value
Outline: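 Vehicle-treated cultures served as reference for growth inhibition of compound-exposed mec2-1 yeast.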

[3] = NCI Yeast Anticancer Drug Screen. Data for the sgs1 mgt1 strain (AID 161);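 note: 0% = growth of cultures given vehicle only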; details: S. cerevisiae sgs1 mgt1 strain, stronger effect = higher value
Outline: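 Inhibition of yeast growth, normalised to vehicle-treated controls, is reported for a strain bearing genetic alterations in DNA damage repair.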

[4] = NCI Yeast Anticancer Drug Screen. Data for the cln2 rad14 strain (AID 165);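 note: 0% = growth equal to vehicle treated cultures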; details: S. cerevisiae cln2 rad14 strain, stronger effect = higher value
Outline: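 Each compound was tested on cln2 rad14 yeast. Inhibition of growth was calculated against vehicle-exposed controls.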

[5] = NCI Yeast Anticancer Drug Screen. Data for the bub3 strain (AID 167); details: S. cerevisiae bub3 mutant strain, stronger effect = higher value
Outline: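 In this screen, a yeast mutant lacking normal mitotic checkpoint function is challenged with compound. Relative growth versus vehicle gives the inhibition value.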

[6] = NCI Yeast Anticancer Drug Screen. Data for the mlh1 rad18 strain (AID 175); details: S. cerevisiae mlh1 rad18 strain growth inhibition, stronger effect = higher value
Outline: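 Vehicle-treated cultures served as the reference for growth inhibition in a yeast strain carrying DNA damage repair alterations exposed to each compound.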

[7] = at 5.0 µM (retest, dose inferred, filed as 0.5)
[8] = at 50.0 µM (retest, dose inferred, filed as 5.0)

| Structure (SMILES) | growth inhibition [1, 7] | growth inhibition [1, 8] | growth inhibition ([1]; at 50.0 µM) | growth inhibition [2, 7] | growth inhibition [2, 8] | growth inhibition ([2]; at 50.0 µM) | growth inhibition [3, 7] [%] | growth inhibition [3, 8] | growth inhibition ([3]; at 50.0 µM) | growth inhibition [4, 7] [%] | growth inhibition [4, 8] | growth inhibition ([4]; at 50.0 µM) | growth inhibition [5, 7] [%] | growth inhibition [5, 8] | growth inhibition ([5]; at 50.0 µM) | growth inhibition [6, 7] | growth inhibition [6, 8] | growth inhibition ([6]; at 50.0 µM) |
| --- | --- | --- | --- | --- | --- | --- | --- | --- | --- | --- | --- | --- | --- | --- | --- | --- | --- | --- |
| CCN(CC)CCCNc1nc(NCCCN(CC)CC)c2nc(-c3ccccc3)c(-c3ccccc3)nc2n1 | -3% | 93% (active) | 66.5% | 2% | 93% (active) | 61.4% | -2 | 94% (active) | 63.8% | 0 | 47% | 77.4% (active) | -4 | 92% (active) | 56.1% | -6% | 94% (active) | 98.5% (active) |
| C/C(CCC(=O)O)=N/Nc1ccc(C(=O)O)cc1 | 11% | 74% (active) | 66% | 0% | 71% (active) | 5.4% | 1 | 64% | 17.9% | 7 | 91% (active) | 5.85% | 2 | 91% (active) | 31.4% | 5% | 89% (active) | 23.7% |
| O=C(c1ccc(O)cc1)c1ccccc1O | 6% | 76% (active) | 63.8% | -7% | 23% | 37.2% | -2 | 14% | 44.4% | -1 | 3% | -7.55% | 45 | 41% | 17.9% | -2% | 23% | 51.6% |
| Cc1ccc(Sc2ccc(C)cc2[N+](=O)[O-])c([N+](=O)[O-])c1 | 33% | 40% | 2.7% | 31% | 35% | -10.7% | 69 | 68% | 66.2% | 39 | 37% | 20.5% | 56 | 56% | 29.1% | 43% | 53% | -8.85% |
| C=CC1(C)CCC2C(=CCC3C2(C)CC(O)C(O)C3(C)COC2OC(CO)C(O)C(O)C2O)C1 (stereo not given) | 1% | 99% (active) | 93.1% (active) | -1% | 100% (active) | 94.1% (active) | -1 | 99% (active) | 94.1% (active) | 1 | 99% (active) | 90.5% (active) | 0 | 99% (active) | 93.6% (active) | 0% | 82% (active) | -41.4% |
| O=C1C=CC(=O)N1c1ccc(Br)c(Cl)c1 | 101% (active) | 100% (active) | 68.7% | 100% (active) | 100% (active) | 87.8% (active) | 21 | 100% (active) | 80.3% (active) | 46 | 100% (active) | 24.2% | 37 | 100% (active) | 66.6% | 100% (active) | 100% (active) | 63.7% |
| CN(C)C(=S)N1C(=S)N(c2ccccc2)C(=Nc2ccccc2)C1=Nc1ccccc1 | -25% | -4% | 49.4% | -9% | -11% | -23.6% | -3 | -12% | -5% | -18 | -12% | -18.3% | -13 | -8% | -30.1% | -20% | -24% | -7.7% |
| Cc1ccc(NCCNCCO)c2c(=O)c3ccccc3sc12 | 27% | 99% (active) | 99.5% (active) | 9% | 100% (active) | 99.6% (active) | 9 | 100% (active) | 99.2% (active) | 8 | 99% (active) | 99.4% (active) | 11 | 99% (active) | 99.5% (active) | 25% | 99% (active) | 99.5% (active) |
| CC(=O)Oc1cc2c(=O)oc3c(OC(C)=O)c(OC(C)=O)c(OC(C)=O)c4c(=O)oc(c1OC(C)=O)c2c34 | 40% | 58% | 89.5% (active) | 41% | 48% | 76.6% (active) | 37 | 61% | 87.2% (active) | 20 | 40% | 73.8% (active) | 45 | 71% (active) | 88.3% (active) | 39% | 45% | 88.2% (active) |
| O=c1cccccc1O.O=c1cccccc1O.O=c1cccccc1O.[Ru] | 29% | 64% | 87.5% (active) | 32% | 90% (active) | 96.2% (active) | 49 | 81% (active) | 91.5% (active) | 11 | 36% | 26.4% | -11 | -9% | 15.8% | 55% | 81% (active) | 95.1% (active) |
